Most compounds without a hit are left out; they make up all but 4.1% or so of the library.
ssDAF-12 act: activators of S. stercoralis DAF-12 nuclear receptor | HEK293 ssDAF-12/GRIP1 lit1-tk-luc reporter, luminescence; % of 3 µM dafachronic acid response | AID 652126 | activation, % at 6.8 µM | 1% of 370,000 active;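 active means activation above the mean over all tested compounds plus 3 SD, cut at about 0.9% in these data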;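 further: 0% = DMSO-only wells and 100% = 3 µM delta7-dafachronic acid wells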
hgDAF-12 ag: hgDAF-12 agonism, primary luciferase screen. HEK293 GAL4-hgDAF12 UAS-luciferase reporter, agonist luminescence; normalized to butyrate control. activation, % at 6.8 µM. 1.8% of 370,000 active;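 active means activation above a cutoff set at the mean of all screened compounds plus 3 SD, cut at about 10% in these data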;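 further: 0% = DMSO wells and 100% = sodium butyrate wells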
PolyA inhibitor: yeast polyadenylation inhibition; activity score, % at 12 µM; AID 1875; S. cerevisiae SKY197-pL101 polyadenylation reporter, beta-gal luminescence; efflux-impaired pdr1/pdr3 knockout yeast; score 100 = 6 SD above DMSO; 0.02% of 300,000 active;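 active means lowest replicate activity score at least 50, where 100 means six control SD above control mean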;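 further: yeast exposed to compound for 9 h at 30 °C; higher score means more reporter readthrough which indicates perturbed polyadenylation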
hcDAF-12 act: activators of H. contortus DAF-12 nuclear receptor. HEK293 hcDAF-12 lit1-tk-luc reporter, luminescence; 0% DMSO, 100% Δ7-dafachronic acid. activation, % at 6.8 µM. 1.4% of 370,000 active. AID 652067;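 active means activation above the mean of all tested compounds plus 3 SD, cut at about 5.5% in these data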;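 further: 100% = response to 3 µM Δ7-dafachronic acid high control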
DAX1 inh-1: NR0B1 (DAX1) inhibition; P51843; HEK293 Gal4-DAX1 luciferase reporter, luminescence; inhibition, % at 6.75 µM; 0.99% of 340,000 active;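 active means inhibition above the mean over all tested compounds plus 3 SD, cut at about 4.2% in these data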;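 further: 0% = DAX1-transfected cells with DMSO and 100% = empty-vector control cells with DMSO; inhibition shows as a rise in luminescence from relieved DAX1 repression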
Target sequence (P51843 207-470 limits assumed): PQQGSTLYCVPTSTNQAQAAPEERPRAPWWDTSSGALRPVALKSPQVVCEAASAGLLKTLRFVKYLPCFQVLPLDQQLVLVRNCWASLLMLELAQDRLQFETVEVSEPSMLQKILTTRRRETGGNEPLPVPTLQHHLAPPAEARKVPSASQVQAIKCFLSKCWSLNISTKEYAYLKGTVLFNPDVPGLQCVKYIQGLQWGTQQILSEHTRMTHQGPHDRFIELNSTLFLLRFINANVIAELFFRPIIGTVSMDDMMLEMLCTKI
DAX1 inh-2: blocks DAX1 repression of SF-1 activated StAR promoter; HEK293T StAR-luciferase reporter, SF-1/DAX-1 repression relief; inhibition, % at 6.8 µM; 1.1% of 370,000 active;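 active means inhibition above the mean over all tested compounds plus 3 SD, cut at about 3.6% in these data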;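 further: 0% = DAX-1 cells with DMSO and 100% = cells lacking DAX-1 with DMSO; higher inhibition means more luminescence from relief of DAX-1 repression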
* marks the source's active call; other numbers are inactive results; nt = no result given.

SMILES	ssDAF-12 act	hgDAF-12 ag	PolyA inhibitor	hcDAF-12 act	DAX1 inh-1	DAX1 inh-2
CCOc1ccccc1C(=O)Nc1ccc(S(=O)(=O)Nc2nccc(C)n2)cc1	0	-2	-6	6.2*	0	0
C[C@H]1C2CC(OC(=O)Nc3ccccc3C(F)(F)F)C(C2)[C@H]2CCCCN21 (stereo not given in full)	-1	1	nt	0	nt	1
CNC(=O)CSc1nc2c([nH]c3ccccc32)c(=O)n1CCOC	1	2	26	5.6*	-1	0
O=C(NCC(=O)N1CCOCC1)c1ccc(Br)cc1	-1	-1	13	1	1	0
CC(C)Cn1nc(NC(=O)c2cccs2)c2cc3ccccc3nc21	-2	1	-10	-1	5.5*	0
CC(=O)Nc1ccc(S(=O)(=O)Nc2nc3ccccc3nc2Nc2ccc(S(N)(=O)=O)cc2)cc1	-1	0	-5	3	1	0
CC1=C(C)NC(=S)SC1	-1	-1	-10	5.6*	1	0
CCOC(=O)CNC(=O)CSc1nnc(-c2cccs2)o1	-1	-1	nt	0	nt	-1
CN(C)c1ccc(N=Nc2cccc(F)c2)cc1	1.4*	11*	-20	5.6*	1	3
COCCCNC(=O)C[C@H]1C[C@@]2(C(=O)OC)C(=C[C@H](C3CCCC3)O[C@@H]2C)N(Cc2ccccc2)C1=O	-1	-1	nt	-1	nt	0
CCc1cccc(Nc2cnn(C34C[C@@H]5C[C@@H](CC(CC(=O)O)(C5)C3)C4)c(=O)c2Cl)c1	-1	0	1	0	0	0
CCOc1ccccc1NC(=S)N1CCN(c2cccc(OC)c2)CC1	-1	0	14	-2	1	1
CN(C)S(=O)(=O)c1ccc(Cl)c(NC(=O)COc2ccccc2[N+](=O)[O-])c1	0.9*	-1	8	-1	1	-1
O=C1N2CCCCC1(Sc1ccccc1)CCC2 (stereo not given)	-1	2	nt	0	nt	2
C/C(=N/NC(=O)c1ccco1)c1cccc(NC(=O)c2ccc(C)o2)c1	-1	13*	7	2	1	1
Cc1ccc(NC(=O)OC2CC3CC2[C@H]2CCCCN2C3)cc1 (stereo not given in full)	-1	11*	nt	0	nt	0
Cc1ccc(-c2cc(C(=O)NCc3ccccn3)c3ccccc3n2)cc1C	-1	5	3	1	-2	0
COc1ccc(C2C(C(=O)NCC3CCCO3)CCC(=O)N2c2ccc3c(c2)OCO3)cc1 (stereo not given)	-1	-2	4	-1	4.4*	1
O=C(NCC1CCCO1)c1cc2ccccc2nc1Cl (stereo not given)	0	0	8	0	4.3*	1
O=C(NCSc1ccncn1)c1ccccc1	-1	2	0	-1	4.9*	0
Cc1ccc(/C=C/C(=O)Nc2ccc(N(C)C)cc2)o1	1.6*	5	-4	-1	1	2
c1ccc2c(c1)-c1nc3ccccc3cc1C2N1CCCCC1 (stereo not given)	1.4*	10	nt	4	2	4.2*
CN(Cc1nc(-c2ccccc2)no1)C1CCOCC1	-1	11*	-10	2	4.8*	1
CN(C)Cc1nnnn1-c1ccccc1	-1	-2	4	0	4.9*	0
O=[N+]([O-])c1ccc(N2CCc3ccccc3C2)cc1	-1	5	-23	-1	-1	-1
SMILES	ssDAF-12 act	hgDAF-12 ag	PolyA inhibitor	hcDAF-12 act	DAX1 inh-1	DAX1 inh-2
CN(C)C(=O)c1ccc(-c2n[nH]c(=O)c3ccccc23)cc1	-2	-1	-6	0	4.8*	1
CCOC(=O)N1CCN(C(=O)C[C@H]2C[C@@]3(C(=O)OC)C(=C[C@H](COCc4ccccc4)O[C@@H]3C)N(CCC3=CCCCC3)C2=O)CC1	-2	-3	nt	-1	nt	-1
Cn1c(CC(=O)Nc2ccccc2)nnc1SCC(=O)NC1CCCC1	0	2	4	-1	-1	0
N=C(N)c1ccc(Cl)cc1	-1	-4	-8	-1	0	0
O=C(NC1CCCCN(Cc2cccc(C(F)(F)F)c2)C1=O)c1ccc(F)cc1 (stereo not given)	-2	-1	nt	-1	nt	-2
COc1cc(OC)c(Nc2cc(C)nc3nc(C)nn23)cc1Cl	-1	-1	-17	-2	7.2*	0
C/C(=N\NC(=O)c1ccc(Cl)c(Cl)c1)c1ccc(Br)s1	-1	3	0	3	1	0
O=C(O)c1ccc(N=NN2CCCCCC2)cc1	0	11*	-3	4	2	3
CCCCS(=O)(=O)NCC1CCN(C(=O)C(=O)c2cc3ccccc3o2)CC1	-1	-2	nt	-1	nt	0
Clc1ccc(-c2cnc(Oc3ccccc3)nc2)cc1	1	11*	8	2	2	3
COCCCNC(=O)CC1C[C@H](C(=O)N2CCCCC2)[C@@]2(C)c3[nH]c4ccc(OC)cc4c3CCN2C1=O (stereo not given in full)	-1	1	nt	-1	-1	0
CCNc1sc(C(=O)c2cccs2)c(N)c1-c1nc2ccccc2s1	0	9	8	3	2	0
Cc1ccc(C(=O)COC(=O)c2ccco2)cc1C	1.0*	2	14	0	1	-1
C[C@H](NC(=O)c1ncn(Cc2ccccc2)c1C(=O)N[C@@H](C)c1ccccc1)c1ccccc1	-1	-2	nt	-1	0	0
CC(C)OCCCNc1ncnc2c1cnn2-c1ccccc1	0	12*	-2	5	-1	3
O=c1nc(Nc2ccccc2)oc2ccccc12	0	8	-11	4	5.8*	1
O=[N+]([O-])c1cc(-c2ccc(/C=N/n3cnnc3)o2)ccc1Cl	-1	0	-7	-2	0	0
CCc1nccn1CCC(=O)N1CCc2c([nH]c3ccccc23)C1CC(C)C (stereo not given)	0	2	6	5.6*	1	0
COc1ccc2cc3c(N)nn(C(=O)c4cccc(F)c4)c3nc2c1	-2	0	0	-2	4.4*	1
COc1cc(NC(=O)c2ccccc2)c(OC)cc1NC(=O)CSc1[nH]c(=O)cc(C)c1C#N	-1	0	7	-1	4.4*	0
CCOc1ccc(-n2c(SCC(=O)NN=Cc3ccc(C(=O)O)cc3)nnc2-c2cccnc2)cc1	0	0	nt	0	nt	0
COc1ccc(CN2C(=O)c3ccccc3C2c2nnnn2Cc2ccccc2)cc1OC (stereo not given)	-1	0	nt	-1	nt	3
COc1cccc(CSc2nnc(-c3ccco3)n2C)c1	-1	1	11	1	5.2*	0
